This is an account of results in PubChem BioAssay (NCATS).

Inconclusive results are not listed. Calls of active or inactive are those of the source. Calls follow the shape of the dose curve; as a rule, active = well fitted curve in the direction sought with a large enough effect; inconclusive = small, poorly fitted or top-dose-only effect, or another doubt; inactive = no such curve, though single readings can be large; an effect the other way counts as inactive or inconclusive.

A short description of experiment [1]: Quantitative High-Throughput drug screen in 47 multiple myeloma cell lines against the NCATS MIPE library collection: INA6_PLB cell viability assay (AID 1918965; also: nearly all actives have a fitted effect of over 55% in size; also: potency is read from the fitted curve at half-maximal effect). The method in brief:
(§1)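 Inhibition of cell viability is measured here. Each line was plated at 500 cells per well, treated with MIPE 4.0 drugs, kept 48 hours at 37C, then assayed for ATP content by CellTiter-Glo luminescence.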

The nature of experiment [2]: Quantitative High-Throughput drug screen in 47 multiple myeloma cell lines against the NCATS MIPE library collection: JJN3_DSMZ cell viability assay (AID 1918966; also: nearly all actives have a fitted effect of over 50% in size; also: potency is read from the fitted curve at half-maximal effect). An outline of the steps:
(§2)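 We plated 500 myeloma cells per well, pinned in MIPE 4.0 compounds, and incubated for 48 hours at 37C. ATP was then quantified with CellTiter-Glo, with DMSO and media-only wells defining 100% and 0%.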

Experiment [3] in a line: Quantitative High-Throughput drug screen in 47 multiple myeloma cell lines against the NCATS MIPE library collection: H1112_PLB cell viability assay (AID 1918967; also: nearly all actives have a fitted effect of over 30% in size; also: potency is read from the fitted curve at half-maximal effect). The method in brief: as §2
Experiment [4] in a line: Quantitative High-Throughput drug screen in 47 multiple myeloma cell lines against the NCATS MIPE library collection: Karpas25_ECACC cell viability assay (AID 1918968; also: nearly all actives have a fitted effect of over 35% in size; also: potency is read from the fitted curve at half-maximal effect). An outline of the steps:
as §2

Experiment [5] can be described thus: Quantitative High-Throughput drug screen in 47 multiple myeloma cell lines against the NCATS MIPE library collection: KMS27_JCRB cell viability assay (AID 1918970). Also: nearly all actives have a fitted effect of over 30% in size. Also: potency is read from the fitted curve at half-maximal effect. The method in brief: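 KMS27_JCRB myeloma cells, 500 per well, exposed 48 h at 37 C, 5% CO2 to MIPE 4.0 compounds. Viability from ATP by CellTiter-Glo luminescence, normalized to DMSO (100%) and medium-only (0%) wells.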

Experiment [6] in a line: Quantitative High-Throughput drug screen in 47 multiple myeloma cell lines against the NCATS MIPE library collection: KMS12BM_JCRB cell viability assay (AID 1918971). Also: nearly all actives have a fitted effect of over 35% in size. Also: potency is read from the fitted curve at half-maximal effect. An outline of the steps: (§3)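 qHTS of the MIPE 4.0 collection: 500 myeloma cells/well, 48 h drug exposure at 37C in 5% CO2, then CellTiter-Glo for 5 min at room temperature before luminescence reading.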
Experiment [7] can be described thus: Quantitative High-Throughput drug screen in 47 multiple myeloma cell lines against the NCATS MIPE library collection: KMS12PE_JCRB cell viability assay (AID 1918972). Also: nearly all actives have a fitted effect of over 30% in size. Also: potency is read from the fitted curve at half-maximal effect. An outline of the steps:
as §1

Experiment [8] can be described thus: Quantitative High-Throughput drug screen in 47 multiple myeloma cell lines against the NCATS MIPE library collection: KMS21BM_JCRB cell viability assay (AID 1918974). Also: potency is read from the fitted curve at half-maximal effect. As to conditions: ATP luminescence, 48 h; viability: at 45.8 µM (top of the series) unless noted. The method in brief: as §2
A short description of experiment [9]: Quantitative High-Throughput drug screen in 47 multiple myeloma cell lines against the NCATS MIPE library collection: KMS26_JCRB cell viability assay (AID 1918975). Also: nearly all actives have a fitted effect of over 45% in size. Also: potency is read from the fitted curve at half-maximal effect. The method in brief:
as §3

Experiment [10] is described as follows: Quantitative High-Throughput drug screen in 47 multiple myeloma cell lines against the NCATS MIPE library collection: MMM1_PLB cell viability assay (AID 1918976). Also: potency is read from the fitted curve at half-maximal effect; nearly all actives have a fitted effect of over 35% in size. An outline of the steps:
(§4)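 ATP-based luminescence (CellTiter-Glo, 5 min RT incubation) quantified surviving cells following two days' treatment with MIPE 4.0 agents at 37 °C, 5% CO2.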

A short description of experiment [11]: Quantitative High-Throughput drug screen in 47 multiple myeloma cell lines against the NCATS MIPE library collection: MOLP8_DSMZ cell viability assay (AID 1918977). Also: nearly all actives have a fitted effect of over 45% in size. Also: potency is read from the fitted curve at half-maximal effect. The method in brief:
as §4

A short description of experiment [12]: Quantitative High-Throughput drug screen in 47 multiple myeloma cell lines against the NCATS MIPE library collection: NCIH929_DSMZ cell viability assay (AID 1918978). Also: nearly all actives have a fitted effect of over 35% in size. Also: potency is read from the fitted curve at half-maximal effect. The method in brief:
as §4

Experiment [13] in a line: Quantitative High-Throughput drug screen in 47 multiple myeloma cell lines against the NCATS MIPE library collection: OCIMY1_PLB cell viability assay (AID 1918979). Also: nearly all actives have a fitted effect of over 35% in size. Also: potency is read from the fitted curve at half-maximal effect. An outline of the steps:
as §4

A short description of experiment [14]: Quantitative High-Throughput drug screen in 47 multiple myeloma cell lines against the NCATS MIPE library collection: MM1S_ATCC cell viability assay (AID 1918980). Also: nearly all actives have a fitted effect of over 45% in size. Also: potency is read from the fitted curve at half-maximal effect. The method in brief:
as §4

Experiment [15] is described as follows: Quantitative High-Throughput drug screen in 47 multiple myeloma cell lines against the NCATS MIPE library collection: MM1R_ATCC cell viability assay (AID 1918981). Also: nearly all actives have a fitted effect of over 35% in size. Also: potency is read from the fitted curve at half-maximal effect. An outline of the steps:
as §4

A short description of experiment [16]: Quantitative High-Throughput drug screen in 47 multiple myeloma cell lines against the NCATS MIPE library collection: LP1_DSMZ cell viability assay (AID 1918982). Also: nearly all actives have a fitted effect of over 35% in size. Also: potency is read from the fitted curve at half-maximal effect. The method in brief:
as §4

A short description of experiment [17]: Quantitative High-Throughput drug screen in 47 multiple myeloma cell lines against the NCATS MIPE library collection: KMS28PE_JCRB cell viability assay (AID 1918983). Also: nearly all actives have a fitted effect of over 35% in size. Also: potency is read from the fitted curve at half-maximal effect. The method in brief: as §4
Experiment [18] in a line: Quantitative High-Throughput drug screen in 47 multiple myeloma cell lines against the NCATS MIPE library collection: KMS34_JCRB cell viability assay (AID 1918985). Also: nearly all actives have a fitted effect of over 40% in size. Also: potency is read from the fitted curve at half-maximal effect. The method in brief: as §4
Experiment [19] in a line: Quantitative High-Throughput drug screen in 47 multiple myeloma cell lines against the NCATS MIPE library collection: KMS20_JCRB cell viability assay (AID 1918973). Also: potency is read from the fitted curve at half-maximal effect; nearly all actives have a fitted effect of over 45% in size. An outline of the steps: as §2
A short description of experiment [20]: Quantitative High-Throughput drug screen in 47 multiple myeloma cell lines against the NCATS MIPE library collection: L363_DSMZ cell viability assay (AID 1918984). Also: nearly all actives have a fitted effect of over 40% in size. An outline of the steps: as §4

For `CN(C)c1ccc2nc3ccc(=[N+](C)C)cc-3sc2c1`, the Potency in experiment [1] is 1.48 µM (active); in experiment [2], 0.662 µM (active); in [3], 8.33 µM (active); in [4] it was 0.662 µM (active); in experiment [5], 1.32 µM (active); in [6] it was 4.69 µM (active). The Potency in experiment [7] was 5.9 µM (active); in [8], 1.48 µM (active); in experiment [9], 1.32 µM (active); in experiment [10], 5.26 µM (active); in experiment [11] it was 3.32 µM (active); in [12] it was 6.62 µM (active). Also, the Potency in experiment [13] is 1.48 µM (active); in experiment [14], 2.64 µM (active); in experiment [15], 1.05 µM (active); in experiment [16], 4.69 µM (active); in experiment [17], 5.9 µM (active); in [18], 0.59 µM (active).

For `Nc1cc(C(Cl)=C(Cl)Cl)c(S(N)(=O)=O)cc1S(N)(=O)=O`, the Potency entry in experiment [1], in [3], in experiment [4], in [7], in experiment [9] and in [11] was “inactive” each time. The Potency entry in [12], in experiment [13], in experiment [15], in experiment [16], in experiment [17] and in [18] was “inactive” throughout. Moreover, the Potency in [14] was 0.059 µM (active).

For the molecule `COc1ccc(C2(C#N)CCC(C(=O)O)CC2)cc1OC1CCCC1` (stereo unspecified), the Potency in experiment [1] was 18.7 µM (active); in [4], 23.5 µM (active); in experiment [14] it was 26.4 µM (active). Moreover, the Potency entry in experiment [2], in experiment [5], in [6], in [7], in experiment [9] and in experiment [13] was “inactive” throughout. Besides, the Potency result in [15], in experiment [16], in [17] and in [18] was “inactive” each time.

Turning to `NC(=NCc1ccccc1)NC(=O)c1nc(Cl)c(N)nc1N`, the Potency in experiment [1] was 9.35 µM (active); in [3], 0.935 µM (active); in experiment [4], 2.09 µM (active); in [5], 33.2 µM (active); in [7] it was 23.5 µM (active); in [19], 7.43 µM (active). The values for the Potency in experiment [12] and in experiment [14] were 1.32 µM (active) and 0.935 µM (active), respectively. Moreover, the Potency entry in experiment [6], in experiment [9], in experiment [13], in experiment [15], in experiment [16] and in experiment [18] was “inactive” each time.

`CCOC(=O)C1=C[C@@H](OC(CC)CC)[C@H](NC(C)=O)[C@@H](N)C1`: the Potency entry in experiment [1], in experiment [3], in [4], in [5], in [7] and in [9] was “inactive” each time. Besides, the Potency result in experiment [11], in [12], in experiment [13], in experiment [15], in experiment [16] and in experiment [17] was “inactive” each time. For the same molecule, in experiment [18], the Potency result is “inactive”.

As for `COc1cc2nc(N3CCN(C(=O)C4CCCO4)CC3)nc(N)c2cc1OC` (stereo unspecified), the Potency result in [1], in experiment [2], in experiment [3], in [4], in [11] and in [12] was “inactive” each time. The Potency result in experiment [13], in [14], in experiment [15] and in experiment [17] was “inactive” each time. In addition, in [7], the Potency is 16.6 µM (active).

On to `Clc1ccc2c(N3CCN(CCCN4CCN(c5ccnc6cc(Cl)ccc56)CC4)CC3)ccnc2c1`, for which the Potency result in experiment [1], in [2], in experiment [3], in [4], in experiment [5] and in [6] was “inactive” each time. For the same molecule, the Potency entry in experiment [12], in experiment [13], in experiment [15], in experiment [16], in experiment [17] and in experiment [20] was “inactive” in each case. Moreover, the Potency entry in [18] is “inactive”.

Take `CCOC(=O)C1=C(O)C(=O)N(Cc2ccccc2)C1`: the Potency result in experiment [1], in [3], in [6], in [7], in experiment [8] and in [11] was “inactive” throughout. Besides, the Potency result in [12], in [13] and in experiment [17] was “inactive” each time. The Potency in experiment [2] was 9.35 µM (active); in experiment [10], 1.66 µM (active).

Regarding `Cc1cc(Cl)ccc1OCCCC(=O)NO`, the Potency in experiment [1] is 7.43 µM (active); in experiment [2] it was 0.372 µM (active); in experiment [3], 7.43 µM (active); in [4], 2.96 µM (active); in [6] it was 16.6 µM (active); in experiment [7], 14.8 µM (active). Further, the Potency is 8.33 µM (active) in experiment [9]; 2.64 µM (active) in [10]; 2.64 µM (active) in experiment [12]; 1.18 µM (active) in experiment [14]; 23.5 µM (active) in [15]; 26.4 µM (active) in [16]. In experiment [18], the Potency is 26.4 µM (active). For the same molecule, the Potency result in [11] was “inactive”.

Regarding `COC(=O)N[C@H](C(=O)N[C@@H](Cc1ccccc1)[C@@H](O)CN(Cc1ccc(-c2ccccn2)cc1)NC(=O)[C@@H](NC(=O)OC)C(C)(C)C)C(C)(C)C`, the Potency result in [1], in experiment [3], in experiment [7], in experiment [12], in experiment [13] and in [14] was “inactive” throughout. In addition, the Potency result in [20] is “inactive”. Moreover, the values for the Potency in [6], in [10] and in [18] were 20.9 µM (active), 6.62 µM (active) and 20.9 µM (active), respectively.

As for `CC1(C)CCC(C)(C)c2cc(NC(=O)c3ccc(C(=O)O)cc3)ccc21`, the Potency in experiment [1] is 18.7 µM (active); in [3], 10.5 µM (active); in [4], 20.9 µM (active); in [7], 20.9 µM (active); in experiment [12] it was 14.8 µM (active); in [14], 16.6 µM (active). Further, the Potency in experiment [15] was 13.2 µM (active). In addition, in experiment [13], the Potency entry was “inactive”.

Consider `Cc1nc(Nc2ncc(C(=O)Nc3c(C)cccc3Cl)s2)cc(N2CCN(CCO)CC2)n1`, for which the Potency in [1] was 0.0833 µM (active); in [2], 3.32 µM (active); in [4], 0.332 µM (active); in [5], 10.5 µM (active); in experiment [7] it was 0.372 µM (active); in experiment [8], 0.209 µM (active). In addition, the Potency in experiment [18] was 0.59 µM (active).

`CCOc1cc(CC(=O)N[C@@H](CC(C)C)c2ccccc2N2CCCCC2)ccc1C(=O)O`: the Potency entry in experiment [1], in experiment [3], in [4], in [12], in experiment [13] and in [16] was “inactive” throughout. Further, the Potency entry in experiment [17] and in experiment [18] was “inactive” throughout.

For the molecule `Cc1cc(=O)oc2cc(O)ccc12`, the Potency result in experiment [1], in [3], in experiment [6], in [7], in experiment [9] and in experiment [11] was “inactive” each time. For the same molecule, the Potency result in experiment [12], in [13], in experiment [16] and in experiment [17] was “inactive” throughout. Moreover, the Potency in experiment [4] is 4.69 µM (active); in [10], 0.296 µM (active); in experiment [15] it was 6.62 µM (active).
